The list is not random: actives were taken first. Their share in the collection is about 2.5%.
MEKK3 PB1 HTS = raises or lowers MEK5 binding to the human MEKK3 PB1 domain. Q99759. bead-based flow cytometry, Alexa488-MEK5 binding to MEKK3; actives lie on both sides; 0 = blocked by unlabeled MEK5, 100 = vehicle. binding response (% of control), % at 10 µM. 1.4% of 290,000 active. AID 1529;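 active = binding response more than 3 SD above or below the average of its plate-row segment, actives on both sides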;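 also: Alexa488 bead fluorescence after subtracting the streptavidin-only scavenger bead signal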
Target sequence (Q99759 whole entry, looked up, the tested form may be a part): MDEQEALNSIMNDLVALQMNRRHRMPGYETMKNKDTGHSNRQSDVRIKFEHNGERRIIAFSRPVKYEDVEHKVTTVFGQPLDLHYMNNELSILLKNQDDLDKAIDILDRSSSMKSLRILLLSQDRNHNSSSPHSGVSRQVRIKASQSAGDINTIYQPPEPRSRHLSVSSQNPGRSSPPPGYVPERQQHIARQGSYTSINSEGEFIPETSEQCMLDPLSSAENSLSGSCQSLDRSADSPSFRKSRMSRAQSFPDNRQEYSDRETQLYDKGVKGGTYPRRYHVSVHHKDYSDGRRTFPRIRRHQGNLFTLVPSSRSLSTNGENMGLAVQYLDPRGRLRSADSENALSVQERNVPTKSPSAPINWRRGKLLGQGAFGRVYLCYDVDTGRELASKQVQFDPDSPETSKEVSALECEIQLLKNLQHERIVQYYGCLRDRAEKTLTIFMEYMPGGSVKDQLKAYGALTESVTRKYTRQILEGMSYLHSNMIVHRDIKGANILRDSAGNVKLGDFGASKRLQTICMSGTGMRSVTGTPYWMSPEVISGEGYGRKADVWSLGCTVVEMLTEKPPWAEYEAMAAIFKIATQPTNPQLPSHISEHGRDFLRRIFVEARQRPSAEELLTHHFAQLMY
MEKK2wt PB1 HTS = raises or lowers MEK5 binding to wildtype human MEKK2 PB1 domain; bead flow cytometry, Alexa488-MEK5 binding to MEKK2 WT; actives lie on both sides; binding response (% of control), % at 10 µM; 1.1% of 290,000 active; AID 1531; in the data active = binding response below about 67% or above about 130%
MEKK2mut PB1 HTS = signal of MEK5 binding to mutant human MEKK2 PB1 domain. percent response, % at 10 µM. bead flow cytometry, Alexa488-MEK5 binding to MEKK2 mutant. 0.35% of 290,000 active; in the data active = percent response above about 24%, passing the limit was not always enough
GRK2 inh = inhibitors of human GRK2 displacing RNA aptamer; P25098; bead flow cytometry, FAM-aptamer displacement from GRK2; inhibition of aptamer binding, % at 10 µM; 0.59% of 330,000 active;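 active = inhibition of aptamer binding above 40%, roughly 3 SD of noise, on plates passing a quality check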;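 also: median bead fluorescence of bound FAM aptamer so fluorescent compounds give negative values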
MEKK2wt confirm = raises or lowers MEK5 binding to wildtype human MEKK2, retest; shares compounds with MEKK3 PB1 HTS; bead flow cytometry, Alexa488-MEK5 binding to MEKK2 WT; actives lie on both sides; binding response (% of control), % at 10 µM; 2.4% of 5,900 active; in the data active = binding response below about 16% or above about 210%; inactive = in between
MEKK2mut-MEK5 = signal of MEK5 binding to mutant human MEKK2, retest; shares compounds with MEKK3 PB1 HTS; bead flow cytometry, Alexa488-MEK5 binding to MEKK2 mutant; percent response, % at 10 µM; 2% of 5,900 active; in the data active = percent response mostly above about 71%, no sharp cut-off; inactive = mostly below about 38%;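 also: higher means compound restores mutant binding toward wildtype level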
MEKK3 confirm = confirmation of inhibitors of MEK5 binding to human MEKK3. shares compounds with MEKK3 PB1 HTS. binding response (% of control), % at 10 µM. 1.8% of 5,900 active. bead flow cytometry, Alexa488-MEK5 binding to MEKK3; active compounds read low;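 active = binding response below 72% of control, or above a set upper limit, though filed actives all read lower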;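 also: lower values mean stronger disruption of MEK5 binding to MEKK3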
Large screens that a line does not name were inactive (follow-up assays come after a bar, where shown); [ ] = remark or other dose.

COc1ccc2cc1Oc1ccc(cc1)CC1c3c(cc(OC)c4c3Oc3cc5c(cc3O4)CCNC5C2)CCN1C (stereo not drawn)	MEKK2wt PB1 HTS 186, MEKK2mut PB1 HTS 30 | MEKK2wt confirm inactive | MEKK2mut-MEK5 inactive | MEKK3 confirm inactive
O=C(COC(=O)CCc1ccccc1)Nc1ccc(F)cc1Cl	none
COc1ccc(C2CC(c3cccs3)=NN2C(=O)CSc2nc3ccccc3s2)cc1 (stereo not drawn)	MEKK3 PB1 HTS 130.0 | MEKK2wt confirm inactive | MEKK2mut-MEK5 inactive | MEKK3 confirm inactive
COC1CCN(Cc2cn(Cc3ccccc3)nc2-c2cc3ccccc3o2)CC1	MEKK2wt PB1 HTS 140 | MEKK2wt confirm inactive | MEKK2mut-MEK5 inactive | MEKK3 confirm inactive
CC(=O)c1cccc(NC(=O)CCn2c(=O)oc3ccccc32)c1	none
CCOC(=O)c1c(C)n(-c2ccc(OC)cc2)c2ccc(O)c(CN(C)C)c12	none
Cc1onc(C(=O)N2CCN(c3ccccc3F)CC2)c1-c1ccccc1Cl	MEKK3 PB1 HTS 130 | MEKK2wt confirm inactive | MEKK2mut-MEK5 inactive | MEKK3 confirm inactive
COCCCN1C(=O)C(=O)/C(=C(/O)c2ccc(OC)cc2)C12C(=O)N(C)c1ccccc12 (stereo not drawn)	MEKK3 PB1 HTS 1.0[inhibitor], MEKK2wt PB1 HTS -3.0[inhibitor] | MEKK2wt confirm inactive | MEKK2mut-MEK5 inactive | MEKK3 confirm inactive
OCCCCCNc1ncnc2ccccc12	MEKK3 PB1 HTS 128.0 | MEKK2wt confirm inactive | MEKK2mut-MEK5 inactive | MEKK3 confirm inactive
O=S(=O)(Nc1nc2ccccc2nc1Nc1ccc(N2CCOCC2)cc1)c1cc(Cl)ccc1Cl	MEKK3 PB1 HTS 150 | MEKK2wt confirm inactive | MEKK2mut-MEK5 inactive | MEKK3 confirm inactive
COc1ccc(/C(C)=N\Nc2nc(-c3ccccc3)cc(=O)[nH]2)cc1	none
Cc1cc(C)n(-c2nnc3c4ccccc4n(C)c3n2)n1	none
O=C(NCc1ccc(Cl)cc1)C(=O)NCC1OCCN1S(=O)(=O)c1cccs1 (stereo not drawn)	none
CCCC1/C(=N/O)CC(c2ccccc2)NC1c1ccccc1 (stereo not drawn)	MEKK3 PB1 HTS 4.0[inhibitor], MEKK2wt PB1 HTS 7.0[inhibitor] | MEKK2wt confirm inactive | MEKK2mut-MEK5 inactive | MEKK3 confirm inactive
CN(C)S(=O)(=O)N1CCN(CC(O)COc2ccc3cc(Br)ccc3c2)CC1 (stereo not drawn)	MEKK2wt PB1 HTS 134.0 | MEKK2wt confirm inactive | MEKK2mut-MEK5 inactive | MEKK3 confirm inactive
Nc1ccc(CN2CCCCCC2)cc1	MEKK2wt PB1 HTS 136 | MEKK2wt confirm inactive | MEKK2mut-MEK5 inactive | MEKK3 confirm inactive
C/C(=N/Nc1ccc([N+](=O)[O-])cc1)c1ccc(C)cc1C	MEKK2wt PB1 HTS 148 | MEKK2wt confirm inactive | MEKK2mut-MEK5 inactive | MEKK3 confirm inactive
Cc1ccc(-n2nnnc2SCC(=O)NC2CCCc3ccccc32)c(C)c1 (stereo not drawn)	none
Nc1[nH]ncc1N=Nc1ccc(Cl)cc1	none
O=C(CCCOc1ccc(Cl)cc1)NC1CCCCC1	none
CC(=O)OCC(OC(C)=O)C(OC(C)=O)C(OC(C)=O)C(=O)Nc1ccccc1 (stereo not drawn)	none
Cc1ccccc1NC(=O)c1c(C)nc(SCC(=O)OCc2ccccc2)c(C#N)c1-c1ccc(F)cc1	MEKK3 PB1 HTS 144 | MEKK2wt confirm inactive | MEKK2mut-MEK5 inactive | MEKK3 confirm inactive
COc1ccc(CCNC(=O)CN(c2ccc(OC)c(OC)c2)S(C)(=O)=O)cc1OC	MEKK3 PB1 HTS 122 | MEKK2wt confirm inactive | MEKK2mut-MEK5 inactive | MEKK3 confirm inactive
CC(NC(=O)CN(c1ccccc1F)S(C)(=O)=O)c1ccccc1 (stereo not drawn)	MEKK2mut PB1 HTS 27 | MEKK2wt confirm inactive | MEKK2mut-MEK5 inactive | MEKK3 confirm inactive
NC(=O)COc1ccc(-c2noc(COc3ccccc3[N+](=O)[O-])n2)cc1	MEKK3 PB1 HTS 132 | MEKK2wt confirm inactive | MEKK2mut-MEK5 inactive | MEKK3 confirm inactive
CC(CC(=O)NNC(=O)c1cccc(Cl)c1)c1ccccc1 (stereo not drawn)	none
O=C(CN1C(=O)COc2ccccc21)c1cccc(Cl)c1	none
CC(/C=C/c1ccccc1)=N/NC(=O)C(O)c1ccccc1 (stereo not drawn)	MEKK3 PB1 HTS 156 | MEKK2wt confirm inactive | MEKK2mut-MEK5 inactive | MEKK3 confirm inactive
CNCC(=O)Nc1c(C)n[nH]c1C	MEKK3 PB1 HTS 148 | MEKK2wt confirm inactive | MEKK2mut-MEK5 inactive | MEKK3 confirm inactive
Cc1ccc(S(=O)(=O)N2CCN(CCOc3c(Cl)cccc3Cl)CC2)cc1C	none (no result: MEKK3 PB1 HTS, MEKK2wt PB1 HTS, MEKK2mut PB1 HTS)
CCc1nc(NCCO)c(C#N)c2c1CSC(C)(C)C2	MEKK3 PB1 HTS 50[inhibitor] | MEKK2wt confirm inactive | MEKK2mut-MEK5 inactive | MEKK3 confirm inactive
COc1cccc(CNC(=O)CCC2CCCN(C(=O)C3=CC(=O)CC(C)(C)O3)C2)c1 (stereo not drawn)	none
O=C(CCNC(=O)c1ccccc1)Nc1ccc(F)c(Cl)c1	MEKK3 PB1 HTS 138 | MEKK2wt confirm inactive | MEKK2mut-MEK5 inactive | MEKK3 confirm inactive
NC(N)=N/N=C/c1ccc(OCc2ccccc2)cc1	MEKK2wt PB1 HTS 162.0[inhibitor] | MEKK2wt confirm inactive | MEKK2mut-MEK5 inactive | MEKK3 confirm inactive
CS(=O)(=O)N1CCN(C(=O)COc2ccc3ccccc3c2)CC1	MEKK3 PB1 HTS 132 | MEKK2wt confirm inactive | MEKK2mut-MEK5 inactive | MEKK3 confirm inactive
COC(=O)c1ccc(C2c3c(oc4ccc(Cl)cc4c3=O)C(=O)N2CCN2CCOCC2)cc1 (stereo not drawn)	MEKK3 PB1 HTS 131 | MEKK2wt confirm inactive | MEKK2mut-MEK5 inactive | MEKK3 confirm inactive
COc1cc2c(-c3ccc4[nH]ccc4c3)c(-c3ccc(C#N)cc3)oc(=O)c2cc1OC	none (no result: MEKK3 PB1 HTS, MEKK2wt PB1 HTS, MEKK2mut PB1 HTS)
Cc1oc(-c2ccccc2)cc1C(=O)NCc1ccncc1	MEKK2wt PB1 HTS 56[inhibitor] | MEKK2wt confirm inactive | MEKK2mut-MEK5 inactive | MEKK3 confirm inactive
O=C(CC(=O)N/N=C/c1ccc(F)cc1)N/N=C/c1ccc(F)cc1	none
O=C(Cc1c[nH]c2ccccc12)N/N=C/c1ccc(F)cc1	MEKK3 PB1 HTS 139.0 | MEKK2wt confirm inactive | MEKK2mut-MEK5 inactive | MEKK3 confirm inactive
O=[N+]([O-])c1cccc(-n2nnnc2CN2CCCCCC2)c1	MEKK3 PB1 HTS 122 | MEKK2wt confirm inactive | MEKK2mut-MEK5 inactive | MEKK3 confirm inactive
Cc1cc(=O)[nH]c(N/N=C/C2=C(N3CCOCC3)C(=C\c3ccc(Cl)cc3)/CC2)n1	MEKK3 PB1 HTS 135 | MEKK2wt confirm inactive | MEKK2mut-MEK5 inactive | MEKK3 confirm inactive
CS(=O)(=O)N1CCN(C(=O)COc2ccccc2)CC1	none
CSc1nnc(SCC(=O)Nc2ccc3[nH]c(=O)[nH]c3c2)s1	none (no result: MEKK3 PB1 HTS, MEKK2wt PB1 HTS, MEKK2mut PB1 HTS)

Screening data deposited in PubChem BioAssay by NMMLSC.
